# From PubChem BioAssay AID602393 (Broad Institute, 2012)
# The whole screen tested about 350,000 compounds, of which about 7,000 (2%) were called active. Rule as the data show it: active = activation above about 40%; inconclusive = no clear call, values can overlap the other calls; inactive = below that. The full list was thinned out, with actives kept by preference.
# Experiment: Bmi1 luciferase reporter increase in mESCs, primary screen, esBAF inhibitor project, mouse ES cells, Bmi1 luciferase knock-in, single point (AID 602393);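 also: 0% = median of the plate's neutral control wells and 100% = double that signal; a rise in the Bmi1 reporter signal indicates esBAF inhibition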
# Settings: 24 h, at 12.5 µM, stronger effect = higher value, 100% = twice the neutral-well signal
row,Compound,reporter increase
1,CCCOc1cccc(C(=O)Nc2nnn(CCC)n2)c1,52.7% (active)
2,O=C(Nc1cccc([N+](=O)[O-])c1)N1CCc2ccccc2C1,45.9% (active)
3,C=CCn1c(SCc2ccccc2)nc2c1c(=O)[nH]c(=O)n2C,8.86% (inactive)
4,COc1cc(OC)cc(-c2cc3ccc(F)cc3cn2)c1,58.7% (active)
5,O=C(Cc1ccccc1)N/N=C/c1ccc(Cl)cc1Cl,3% (inactive)
6,CCCn1c(=N)n(CC(=O)c2ccc(Cl)c(Cl)c2)c2ccccc21,3.54% (inactive)
7,O=C(NC1CCCC1)c1cc(-c2ccccc2)on1,18.8% (inactive)
8,COc1ccc(NC(=O)CCNC(=O)Cn2ccc3ccccc3c2=O)c(OC)c1,-7.83% (inactive)
9,C/C(CC1CC(C)(C)OC1=O)=N/Nc1nc(-c2ccccc2)cs1 (stereo not drawn),46.1% (active)
10,COc1ccc(C(=O)NC2CC(C)(C)NC(C)(C)C2)cc1OC,0.227% (inactive)
11,CCS(=O)(=O)n1nc(-c2ccc(OC)cc2)nc1SC,55.7% (active)
12,COc1cc(NC(=O)COC(=O)c2ccc([N+](=O)[O-])s2)cc(OC)c1OC,-3.17% (inactive)
13,Nc1cc(N)nc(SCc2ccc(Cl)cc2)n1,33.3% (inactive)
14,CO[C@@H]1CN(C)C(=O)c2cc(NC(=O)Nc3cccc(Cl)c3)ccc2OC[C@@H](C)N(C)C[C@@H]1C,-1.87% (inactive)
15,C[C@H](NC(=O)C[C@@H]1CC[C@@H]2[C@H](COC[C@@H](O)CN2C(=O)Nc2cc(Cl)cc(Cl)c2)O1)c1ccccc1,-3.61% (inactive)
16,COc1ccc(S(=O)(=O)Nc2ccc3c(c2)C(=O)N([C@@H](C)CO)C[C@@H](C)[C@H](CN(C)Cc2ccc(C(F)(F)F)cc2)OCCCC[C@@H](C)O3)cc1,-1.52% (inactive)
17,CC(=O)Nc1cccc(NC(=O)c2ccc3c(c2)CCN3S(C)(=O)=O)c1,2.43% (inactive)
18,COc1ccccc1NC(=O)N[C@H]1CC[C@H](CCNS(=O)(=O)c2ccc(Cl)cc2)O[C@H]1CO,16.7% (inactive)
19,Cc1noc(C)c1S(=O)(=O)N(C)C[C@@H]1OCCCC[C@@H](C)Oc2ccc(NC(=O)c3ccccc3)cc2C(=O)N([C@@H](C)CO)C[C@@H]1C,4.85% (inactive)
20,CCC(=O)N(C)C[C@H]1Oc2ncc(-c3ccccc3OC)cc2C(=O)N([C@H](C)CO)C[C@H]1C,2.4% (inactive)
21,N/C(=N\OC(=O)/C=C/c1ccccc1)c1ccc(Br)cc1,23.9% (active)
22,Cc1ccc(NC(=O)NC2CCCCC2)cc1S(=O)(=O)N1CCOCC1,-1.63% (inactive)
23,Nc1ncc(-c2cc3ccccc3oc2=O)s1,47.3% (active)
24,CNC[C@@H]1Oc2ccc(NS(=O)(=O)c3c(C)noc3C)cc2CC(=O)N([C@@H](C)CO)C[C@@H]1C,1.22% (inactive)
25,CCCNC(=O)Nc1ccc2c(c1)OC[C@@H](C)N(CC1CCCC1)C[C@@H](C)[C@H](OC)CN(C)C2=O,6.43% (inactive)
26,Cc1nc2ccc(NC(=O)c3cccc(S(=O)(=O)N4CCOCC4)c3)cc2s1,7.36% (inactive)
27,CO[C@@H]1CN(C)C(=O)c2cc(NS(C)(=O)=O)ccc2OC[C@H](C)N(C(=O)C2CC2)C[C@@H]1C,0.928% (inactive)

row,Compound,reporter increase
1,C[C@@H]1CCCCO[C@H](CN(C)C(=O)NC2CCCCC2)[C@H](C)CN([C@H](C)CO)C(=O)c2cc(NC(=O)Nc3ccc(F)cc3)ccc2O1,4.59% (inactive)
2,Cn1c(COc2ccc(Cl)cc2)nc2ccccc2c1=O,12.6% (inactive)
3,CNC[C@H]1Oc2cc(-c3cccnc3)ccc2S(=O)(=O)N([C@@H](C)CO)C[C@H]1C,3.67% (inactive)
4,C[C@H](CO)N1C[C@H](C)[C@@H](CN(C)C)Oc2cc(C#Cc3ccccc3)ccc2S1(=O)=O,-3.93% (inactive)
5,CC1CCN(C(=O)COC(=O)c2cc(S(=O)(=O)N3CCOCC3)ccc2Cl)CC1,-5.57% (inactive)
6,Cc1ccc(C)c(OCc2cc(C(=O)N3CCN(c4cnccn4)CC3)no2)c1,3.21% (inactive)
7,COc1ccc(CNC(=O)COc2ccccc2C(=O)c2cnn(-c3ccccc3)c2)cc1OC,75.1% (active)
8,CCC(=O)Nc1ccc(C(=O)Nc2cc(C)on2)cc1,15.4% (inactive)
9,COc1ccc2nc(N3CCN(C(=O)c4ccc([N+](=O)[O-])o4)CC3)sc2c1,-6.63% (inactive)
10,O=C(Cc1ccncc1)NCC[C@@H]1CC[C@H](NC(=O)Nc2ccc(Cl)cc2)[C@@H](CO)O1,-1.9% (inactive)
11,Cc1csc(NC(=O)C2CCN(S(=O)(=O)c3ccccc3)CC2)n1,-5.46% (inactive)
12,O=C(OCC(O)C(O)COC(=O)c1ccccc1)c1ccccc1 (stereo not drawn),-4.1% (inactive)
13,CO[C@H]1CN(C)C(=O)c2cc(NC(=O)NC(C)C)ccc2OC[C@H](C)N(C(=O)CN(C)C)C[C@H]1C,-0.455% (inactive)
14,CN(C)C(=O)c1cccc(-c2ccc3c(c2)[C@H]2[C@H](CCN2C(=O)Cc2ccccc2)[C@H](CO)N3)c1,11% (inactive)
15,COc1ccc(C(=O)Nc2ccc3c(c2)OCO3)cc1OC,53.2% (active)
16,O=C1C(=O)N(c2ccccc2)C(c2ccccc2)C1c1ccccc1 (stereo not drawn),-0.185% (inactive)
17,CC(C)NC(=O)Nc1ccc2c(c1)C(=O)N([C@@H](C)CO)C[C@H](C)[C@@H](CN(C)S(C)(=O)=O)O2,-2.99% (inactive)
18,COc1ccc(C(=O)Nc2nncs2)c(OC)c1,72.1% (active)
19,COc1ccc(Nc2ncnc3ccc(Br)cc23)c(OC)c1,-66.9% (inactive)
20,O=C(c1noc2c1CCCC2)N1CCc2ccccc2C1,63.6% (active)
21,Cc1cccc(S(=O)(=O)N2CC[C@@H]3[C@H]2c2cc(C#Cc4ccc(F)cc4)ccc2N[C@@H]3CO)c1,1.22% (inactive)
22,C=CCNC(=O)c1cc(-c2ccccc2O)on1,35.4% (inactive)
23,C[C@H]1CN([C@@H](C)CO)S(=O)(=O)c2ccc(C3=CCCC3)cc2O[C@@H]1CN(C)Cc1ccccc1,1.2% (inactive)
24,CS(=O)(=O)Nc1cccc(C2=NN(C(=O)c3cccc(F)c3)C(c3cccs3)C2)c1 (stereo not drawn),5.14% (inactive)
25,C[C@@H]1CN([C@@H](C)CO)C(=O)c2cc(NC(=O)C3CCCCC3)ccc2O[C@@H](C)CCCCO[C@H]1CN(C)C(=O)Nc1ccc2c(c1)OCO2,7.74% (inactive)
26,COc1cc(/C=C(\C#N)c2nc3ccccc3[nH]2)ccc1O,54.9% (active)
